# Paper PMC7862700, “An all-to-all approach to the identification of sequence-specific readers for epigenetic DNA modifications on cytosine”
# How the values were obtained:
# Test in all cases: DAPPL (digital affinity profiling via proximity ligation, sequencing); 10 mM Tris-HCl pH 7.5, 50 mM NaCl, 1 mM DTT, 4% glycerol, room temperature, 30 min; GST-TFs on glutathione beads, 16-mer random dsDNA library, 0.1% formaldehyde crosslink after washing; high values mean tight binding
# FEV = target: T1, FEV (Homo sapiens, UniProt Q99581 1-238); settings: protein: recombinant; tags: N-terminal GST; dsDNA, one strand shown
# T1 sequence: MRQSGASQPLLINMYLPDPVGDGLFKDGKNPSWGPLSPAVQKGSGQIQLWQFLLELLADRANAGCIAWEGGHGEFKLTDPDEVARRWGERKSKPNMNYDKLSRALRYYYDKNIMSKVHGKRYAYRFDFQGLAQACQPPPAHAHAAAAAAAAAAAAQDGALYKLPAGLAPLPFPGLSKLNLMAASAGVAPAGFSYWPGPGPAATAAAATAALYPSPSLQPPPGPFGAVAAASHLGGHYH
# Summary of the method: (§1)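 Yeast served to express human transcription factors as GST fusions, which were then captured on glutathione beads and labelled with DNA barcodes. Pooled with a tag-only sample, they were incubated with 200 nmole of a 16-mer random double-stranded DNA library for 30 min at room temperature in Tris/NaCl/DTT/glycerol buffer, washed, crosslinked with 0.1% formaldehyde, ligated by proximity, amplified by PCR and sequenced. Dividing each hexamer's read frequency for a factor by its frequency for the tag-only sample gives the binding signal.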
# ETV5 = ETV5 (Homo sapiens, UniProt P41161 1-510); settings: protein: recombinant; tags: N-terminal GST; dsDNA, one strand shown
# Sequence of ETV5 (P41161 whole entry): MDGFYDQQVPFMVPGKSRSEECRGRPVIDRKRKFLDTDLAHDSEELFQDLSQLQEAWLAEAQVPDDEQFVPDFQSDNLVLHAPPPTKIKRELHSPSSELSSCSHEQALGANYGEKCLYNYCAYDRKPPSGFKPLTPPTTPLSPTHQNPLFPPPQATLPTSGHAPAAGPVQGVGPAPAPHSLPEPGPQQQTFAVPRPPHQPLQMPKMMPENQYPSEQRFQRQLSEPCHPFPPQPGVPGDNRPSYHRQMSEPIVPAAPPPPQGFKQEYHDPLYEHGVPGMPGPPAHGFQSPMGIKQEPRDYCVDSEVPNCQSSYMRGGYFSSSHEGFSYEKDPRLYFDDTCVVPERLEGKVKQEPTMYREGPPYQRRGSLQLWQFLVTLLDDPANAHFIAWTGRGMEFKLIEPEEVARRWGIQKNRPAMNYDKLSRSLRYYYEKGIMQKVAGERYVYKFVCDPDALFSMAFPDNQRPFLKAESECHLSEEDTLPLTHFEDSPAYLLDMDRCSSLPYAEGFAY
# Summary of the method: as §1
# HSF1 = HSF1 (Homo sapiens, UniProt Q00613 1-529); settings: protein: recombinant; tags: N-terminal GST; chain copies: 3; dsDNA, one strand shown
# Sequence of HSF1 (Q00613 whole entry): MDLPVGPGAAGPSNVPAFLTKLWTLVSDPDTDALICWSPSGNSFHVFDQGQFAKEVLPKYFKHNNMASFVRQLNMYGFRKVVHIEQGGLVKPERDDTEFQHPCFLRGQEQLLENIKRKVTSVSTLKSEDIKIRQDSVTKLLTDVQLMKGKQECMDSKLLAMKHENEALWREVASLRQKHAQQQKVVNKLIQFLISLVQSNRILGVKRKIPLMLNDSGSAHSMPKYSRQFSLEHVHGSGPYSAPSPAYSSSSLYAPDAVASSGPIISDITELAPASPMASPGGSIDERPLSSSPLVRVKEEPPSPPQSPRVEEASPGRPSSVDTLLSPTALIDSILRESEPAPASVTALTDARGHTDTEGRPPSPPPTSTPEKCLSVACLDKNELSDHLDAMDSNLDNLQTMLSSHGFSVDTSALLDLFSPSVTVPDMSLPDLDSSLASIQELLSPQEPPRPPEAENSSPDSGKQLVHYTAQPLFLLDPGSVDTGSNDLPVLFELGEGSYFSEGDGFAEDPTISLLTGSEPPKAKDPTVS
# Summary of the method: as §1
# SPIC = target: T2, SPIC (Homo sapiens, UniProt Q8N5J4 1-248); settings: protein: recombinant; tags: N-terminal GST; dsDNA, one strand shown
# T2 sequence: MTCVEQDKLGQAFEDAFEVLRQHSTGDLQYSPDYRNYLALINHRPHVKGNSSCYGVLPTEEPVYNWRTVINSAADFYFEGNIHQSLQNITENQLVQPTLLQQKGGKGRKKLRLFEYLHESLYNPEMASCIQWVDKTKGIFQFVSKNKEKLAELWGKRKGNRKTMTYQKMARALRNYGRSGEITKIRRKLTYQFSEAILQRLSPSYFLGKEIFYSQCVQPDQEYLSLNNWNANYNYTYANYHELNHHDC
# Summary of the method: as §1
# ELF4 = ELF4 (Homo sapiens, UniProt Q99607 1-663); settings: protein: recombinant; tags: N-terminal GST; dsDNA, one strand shown
# Sequence of ELF4 (Q99607 whole entry): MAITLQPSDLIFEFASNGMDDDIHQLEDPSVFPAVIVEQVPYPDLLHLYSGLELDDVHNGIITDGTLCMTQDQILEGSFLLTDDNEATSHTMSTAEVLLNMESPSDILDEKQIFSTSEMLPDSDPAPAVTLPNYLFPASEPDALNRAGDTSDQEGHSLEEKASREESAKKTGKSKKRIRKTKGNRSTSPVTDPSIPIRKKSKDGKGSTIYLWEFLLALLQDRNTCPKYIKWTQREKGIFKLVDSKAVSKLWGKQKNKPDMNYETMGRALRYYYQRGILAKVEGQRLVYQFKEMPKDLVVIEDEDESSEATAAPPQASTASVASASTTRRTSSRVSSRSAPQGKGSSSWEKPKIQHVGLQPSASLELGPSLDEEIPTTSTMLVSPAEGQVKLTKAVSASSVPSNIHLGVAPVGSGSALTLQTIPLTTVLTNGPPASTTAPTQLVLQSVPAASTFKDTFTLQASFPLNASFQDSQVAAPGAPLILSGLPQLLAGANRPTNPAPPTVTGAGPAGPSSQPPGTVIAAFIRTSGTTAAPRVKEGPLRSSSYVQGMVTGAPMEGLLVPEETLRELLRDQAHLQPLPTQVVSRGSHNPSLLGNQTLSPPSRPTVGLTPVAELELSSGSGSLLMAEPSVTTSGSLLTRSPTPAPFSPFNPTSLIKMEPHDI
# Summary of the method: as §1
# ELK4 = target: T3, ELK4 (Homo sapiens, UniProt P28324-2 1-405); settings: protein: recombinant; tags: N-terminal GST; dsDNA, one strand shown
# T3 sequence: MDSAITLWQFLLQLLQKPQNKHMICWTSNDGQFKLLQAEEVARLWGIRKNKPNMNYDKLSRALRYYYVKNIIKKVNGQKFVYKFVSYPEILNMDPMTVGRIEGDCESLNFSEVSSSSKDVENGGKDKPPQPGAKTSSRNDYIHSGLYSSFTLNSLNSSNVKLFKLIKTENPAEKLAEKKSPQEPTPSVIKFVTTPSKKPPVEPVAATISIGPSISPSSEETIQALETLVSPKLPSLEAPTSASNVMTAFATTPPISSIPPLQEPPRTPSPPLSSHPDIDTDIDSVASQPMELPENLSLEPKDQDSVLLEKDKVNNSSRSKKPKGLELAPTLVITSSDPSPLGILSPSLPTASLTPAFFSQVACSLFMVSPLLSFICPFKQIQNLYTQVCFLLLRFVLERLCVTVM
# Summary of the method: as §1
# ETV2 = target: T4, ETV2 (Homo sapiens, UniProt O00321 1-342); settings: protein: recombinant; tags: N-terminal GST; dsDNA, one strand shown
# T4 sequence: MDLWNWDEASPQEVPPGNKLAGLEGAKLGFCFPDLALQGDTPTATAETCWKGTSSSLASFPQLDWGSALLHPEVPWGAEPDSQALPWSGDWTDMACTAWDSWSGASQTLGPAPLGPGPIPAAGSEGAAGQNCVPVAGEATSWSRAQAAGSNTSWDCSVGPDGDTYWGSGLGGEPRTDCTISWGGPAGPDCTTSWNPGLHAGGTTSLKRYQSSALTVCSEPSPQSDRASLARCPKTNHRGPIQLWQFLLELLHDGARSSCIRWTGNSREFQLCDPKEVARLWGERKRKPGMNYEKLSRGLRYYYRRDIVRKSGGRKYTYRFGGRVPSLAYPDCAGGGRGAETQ
# Summary of the method: as §1
# ELF3 = target: T5, ELF3 (Homo sapiens, UniProt P78545 1-371); settings: protein: recombinant; tags: N-terminal GST; dsDNA, one strand shown
# T5 sequence: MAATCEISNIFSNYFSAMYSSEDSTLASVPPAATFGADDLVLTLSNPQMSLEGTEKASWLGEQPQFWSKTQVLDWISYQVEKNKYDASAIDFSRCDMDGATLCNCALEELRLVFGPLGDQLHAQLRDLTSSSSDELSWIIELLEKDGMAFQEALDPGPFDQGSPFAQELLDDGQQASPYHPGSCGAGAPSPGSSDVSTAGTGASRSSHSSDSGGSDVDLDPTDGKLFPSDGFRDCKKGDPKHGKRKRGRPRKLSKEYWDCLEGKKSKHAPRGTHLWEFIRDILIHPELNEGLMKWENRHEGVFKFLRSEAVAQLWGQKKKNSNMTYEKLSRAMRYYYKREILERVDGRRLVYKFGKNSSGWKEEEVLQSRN
# Summary of the method: as §1
# CRX = CRX (Homo sapiens, UniProt O43186 1-299); settings: protein: recombinant; tags: N-terminal GST; dsDNA, one strand shown
# Sequence of CRX (O43186 whole entry): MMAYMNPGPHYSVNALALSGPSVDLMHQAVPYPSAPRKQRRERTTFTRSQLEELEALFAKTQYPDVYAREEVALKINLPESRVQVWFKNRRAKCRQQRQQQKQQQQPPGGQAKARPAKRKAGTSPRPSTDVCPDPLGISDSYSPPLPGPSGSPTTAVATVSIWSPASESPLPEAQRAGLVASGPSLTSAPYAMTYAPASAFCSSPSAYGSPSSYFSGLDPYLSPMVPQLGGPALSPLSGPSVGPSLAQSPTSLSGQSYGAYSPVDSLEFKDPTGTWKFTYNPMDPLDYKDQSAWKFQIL
# Summary of the method: as §1
# ETV1 = ETV1 (Homo sapiens, UniProt P50549 1-477); settings: protein: recombinant; tags: N-terminal GST; dsDNA, one strand shown
# Sequence of ETV1 (P50549 whole entry): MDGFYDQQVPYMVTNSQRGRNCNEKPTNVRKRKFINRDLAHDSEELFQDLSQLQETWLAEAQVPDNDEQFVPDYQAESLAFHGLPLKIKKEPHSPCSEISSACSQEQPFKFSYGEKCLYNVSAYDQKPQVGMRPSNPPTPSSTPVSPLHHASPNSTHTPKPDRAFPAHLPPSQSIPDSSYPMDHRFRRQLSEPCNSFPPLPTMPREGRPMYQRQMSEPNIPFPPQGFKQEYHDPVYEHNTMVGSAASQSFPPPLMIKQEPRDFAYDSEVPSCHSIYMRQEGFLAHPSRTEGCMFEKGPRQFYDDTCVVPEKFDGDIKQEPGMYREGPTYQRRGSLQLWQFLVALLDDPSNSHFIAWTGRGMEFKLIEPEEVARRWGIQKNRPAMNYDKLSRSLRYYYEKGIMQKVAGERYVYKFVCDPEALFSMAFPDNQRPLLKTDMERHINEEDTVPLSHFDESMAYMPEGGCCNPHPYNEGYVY
# Summary of the method: as §1
# ERF = target: T6, ERF (Homo sapiens, UniProt P50548 1-548); settings: protein: recombinant; tags: N-terminal GST; dsDNA, one strand shown
# T6 sequence: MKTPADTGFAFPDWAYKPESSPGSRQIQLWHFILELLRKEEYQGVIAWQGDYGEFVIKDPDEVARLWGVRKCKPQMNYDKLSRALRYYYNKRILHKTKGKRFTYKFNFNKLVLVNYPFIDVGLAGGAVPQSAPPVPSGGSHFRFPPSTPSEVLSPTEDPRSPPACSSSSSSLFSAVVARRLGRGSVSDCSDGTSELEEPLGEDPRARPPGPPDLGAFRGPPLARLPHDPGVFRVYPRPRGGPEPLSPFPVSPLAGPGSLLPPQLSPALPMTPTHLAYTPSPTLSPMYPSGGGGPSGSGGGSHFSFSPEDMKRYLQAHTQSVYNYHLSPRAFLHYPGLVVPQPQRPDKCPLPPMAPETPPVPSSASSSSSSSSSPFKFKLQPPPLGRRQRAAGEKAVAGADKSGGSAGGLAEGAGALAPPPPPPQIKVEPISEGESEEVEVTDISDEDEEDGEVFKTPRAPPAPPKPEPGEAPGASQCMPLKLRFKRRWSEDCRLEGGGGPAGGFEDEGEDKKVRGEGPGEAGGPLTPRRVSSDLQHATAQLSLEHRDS
# Summary of the method: as §1
# ETV3L = target: T7, ETV3L (Homo sapiens, UniProt Q6ZN32 1-361); settings: protein: recombinant; tags: N-terminal GST; dsDNA, one strand shown
# T7 sequence: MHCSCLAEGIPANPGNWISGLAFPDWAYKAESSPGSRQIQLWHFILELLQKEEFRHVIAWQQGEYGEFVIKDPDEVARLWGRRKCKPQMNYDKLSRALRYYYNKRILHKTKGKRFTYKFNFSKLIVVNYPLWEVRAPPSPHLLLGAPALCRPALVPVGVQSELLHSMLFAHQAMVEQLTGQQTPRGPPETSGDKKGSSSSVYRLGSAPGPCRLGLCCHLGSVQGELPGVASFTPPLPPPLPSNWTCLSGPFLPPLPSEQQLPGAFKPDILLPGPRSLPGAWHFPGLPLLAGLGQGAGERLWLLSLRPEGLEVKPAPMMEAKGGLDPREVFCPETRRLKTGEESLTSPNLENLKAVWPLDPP
# Summary of the method: as §1
# ETS2 = target: T8, ETS2 (Homo sapiens, UniProt P15036 1-469); settings: protein: recombinant; tags: N-terminal GST; dsDNA, one strand shown
# T8 sequence: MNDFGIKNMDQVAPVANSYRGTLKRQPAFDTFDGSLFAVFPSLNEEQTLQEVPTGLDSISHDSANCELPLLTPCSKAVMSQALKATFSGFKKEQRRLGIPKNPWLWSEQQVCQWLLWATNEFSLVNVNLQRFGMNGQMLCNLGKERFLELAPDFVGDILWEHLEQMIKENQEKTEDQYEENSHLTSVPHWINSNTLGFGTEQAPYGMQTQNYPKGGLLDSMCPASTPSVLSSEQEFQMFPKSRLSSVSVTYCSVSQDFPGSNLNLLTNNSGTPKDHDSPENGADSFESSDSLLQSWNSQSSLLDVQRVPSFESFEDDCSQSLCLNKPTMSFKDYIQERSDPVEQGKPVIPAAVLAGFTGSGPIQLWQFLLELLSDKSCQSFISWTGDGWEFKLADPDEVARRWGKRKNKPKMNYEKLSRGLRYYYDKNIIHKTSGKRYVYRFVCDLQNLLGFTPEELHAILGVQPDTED
# Summary of the method: as §1
# SPDEF = target: T9, SPDEF (Homo sapiens, UniProt O95238 1-335); settings: protein: recombinant; tags: N-terminal GST; dsDNA, one strand shown
# T9 sequence: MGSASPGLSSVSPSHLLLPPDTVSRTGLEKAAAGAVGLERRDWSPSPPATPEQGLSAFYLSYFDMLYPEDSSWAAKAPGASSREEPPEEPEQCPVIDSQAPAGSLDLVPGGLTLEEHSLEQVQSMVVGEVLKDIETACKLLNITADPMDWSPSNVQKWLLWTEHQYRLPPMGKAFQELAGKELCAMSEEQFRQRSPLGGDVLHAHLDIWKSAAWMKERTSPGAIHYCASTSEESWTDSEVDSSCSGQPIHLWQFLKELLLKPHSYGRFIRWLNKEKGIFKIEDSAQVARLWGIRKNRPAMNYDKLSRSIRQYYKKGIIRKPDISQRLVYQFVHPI
# Summary of the method: as §1
# ETV7 = target: T10, ETV7 (Homo sapiens, UniProt Q9Y603 1-341); settings: protein: recombinant; tags: N-terminal GST; dsDNA, one strand shown
# T10 sequence: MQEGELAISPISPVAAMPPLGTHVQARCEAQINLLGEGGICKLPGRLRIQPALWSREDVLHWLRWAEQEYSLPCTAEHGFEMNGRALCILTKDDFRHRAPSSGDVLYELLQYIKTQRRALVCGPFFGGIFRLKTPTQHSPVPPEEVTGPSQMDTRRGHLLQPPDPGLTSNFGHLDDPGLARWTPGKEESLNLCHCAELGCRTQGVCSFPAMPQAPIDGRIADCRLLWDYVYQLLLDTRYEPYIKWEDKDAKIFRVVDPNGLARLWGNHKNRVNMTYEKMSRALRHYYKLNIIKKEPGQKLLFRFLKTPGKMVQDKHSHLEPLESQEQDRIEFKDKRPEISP
# Summary of the method: as §1
# ELF5 = target: T11, ELF5 (Homo sapiens, UniProt Q9UKW6-2 1-255); settings: protein: recombinant; tags: N-terminal GST; dsDNA, one strand shown
# T11 sequence: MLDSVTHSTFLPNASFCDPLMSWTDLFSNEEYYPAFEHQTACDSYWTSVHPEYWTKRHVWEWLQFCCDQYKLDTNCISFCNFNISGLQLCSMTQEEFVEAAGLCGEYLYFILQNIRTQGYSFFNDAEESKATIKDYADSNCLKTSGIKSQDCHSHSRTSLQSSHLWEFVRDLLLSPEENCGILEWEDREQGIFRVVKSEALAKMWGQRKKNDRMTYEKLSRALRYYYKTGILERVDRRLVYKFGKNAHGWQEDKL
# Summary of the method: as §1
# ETV3 = target: T12, ETV3 (Homo sapiens, UniProt P41162-2 1-143); settings: protein: recombinant; tags: N-terminal GST; dsDNA, one strand shown
# T12 sequence: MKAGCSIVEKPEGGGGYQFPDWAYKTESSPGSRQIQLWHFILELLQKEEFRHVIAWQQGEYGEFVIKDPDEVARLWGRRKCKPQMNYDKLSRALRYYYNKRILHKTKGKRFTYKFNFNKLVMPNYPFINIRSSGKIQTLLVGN
# Summary of the method: as §1
# ETV6 = ETV6 (Homo sapiens, UniProt P41212 1-452); settings: protein: recombinant; tags: N-terminal GST; dsDNA, one strand shown
# Sequence of ETV6 (P41212 whole entry): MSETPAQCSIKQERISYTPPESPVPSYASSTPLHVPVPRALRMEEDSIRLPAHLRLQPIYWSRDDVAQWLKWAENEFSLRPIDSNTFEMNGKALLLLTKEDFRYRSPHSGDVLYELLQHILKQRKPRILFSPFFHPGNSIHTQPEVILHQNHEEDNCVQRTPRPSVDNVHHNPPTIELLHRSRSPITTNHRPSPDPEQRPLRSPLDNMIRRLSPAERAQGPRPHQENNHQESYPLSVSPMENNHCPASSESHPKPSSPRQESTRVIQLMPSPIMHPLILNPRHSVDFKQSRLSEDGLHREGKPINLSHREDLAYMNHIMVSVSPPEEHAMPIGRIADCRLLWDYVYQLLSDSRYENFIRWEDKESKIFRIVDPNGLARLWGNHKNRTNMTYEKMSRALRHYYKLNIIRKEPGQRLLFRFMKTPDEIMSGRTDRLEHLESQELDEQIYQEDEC
# Summary of the method: as §1
sequence,measurement,setting,value
CTGCTA,binding signal,FEV,"1.47 fold enrichment (6-mer frequency, TF over GST control)"
same,binding signal,ETV5,"1.56 fold enrichment (6-mer frequency, TF over GST control)"
same,binding signal,HSF1,"1.37 fold enrichment (6-mer frequency, TF over GST control)"
same,binding signal,SPIC,"1.5 fold enrichment (6-mer frequency, TF over GST control)"
same,binding signal,ELF4,"1.42 fold enrichment (6-mer frequency, TF over GST control)"
same,binding signal,ELK4,"1.68 fold enrichment (6-mer frequency, TF over GST control)"
same,binding signal,ETV2,"1.49 fold enrichment (6-mer frequency, TF over GST control)"
same,binding signal,ELF3,"1.67 fold enrichment (6-mer frequency, TF over GST control)"
same,binding signal,CRX,"1.36 fold enrichment (6-mer frequency, TF over GST control)"
same,binding signal,ETV1,"1.64 fold enrichment (6-mer frequency, TF over GST control)"
same,binding signal,ERF,"1.49 fold enrichment (6-mer frequency, TF over GST control)"
same,binding signal,ETV3L,"1.38 fold enrichment (6-mer frequency, TF over GST control)"
same,binding signal,ETS2,"1.49 fold enrichment (6-mer frequency, TF over GST control)"
same,binding signal,SPDEF,"1.4 fold enrichment (6-mer frequency, TF over GST control)"
same,binding signal,ETV7,"1.5 fold enrichment (6-mer frequency, TF over GST control)"
same,binding signal,ELF5,"1.43 fold enrichment (6-mer frequency, TF over GST control)"
same,binding signal,ETV3,"1.39 fold enrichment (6-mer frequency, TF over GST control)"
same,binding signal,ETV6,"1.39 fold enrichment (6-mer frequency, TF over GST control)"
